# According to PubChem BioAssay AID1851 (National Center for Advancing Translational Sciences (NCATS), 2009):
# About 5,700 (36%) of roughly 16,000 compounds were called active. Not shown: some 24% with an inconclusive outcome. Calls follow the shape of the dose curve; as a rule, active = well fitted curve in the direction sought with a large enough effect; inconclusive = small, poorly fitted or top-dose-only effect, or effect the other way; inactive = no such curve, though single readings can be large or run the other way. The list shows a part of the results.
# Target: Cytochrome P450 1A2 (Homo sapiens) (UniProt P05177)
# Sequence (P05177 whole entry, looked up): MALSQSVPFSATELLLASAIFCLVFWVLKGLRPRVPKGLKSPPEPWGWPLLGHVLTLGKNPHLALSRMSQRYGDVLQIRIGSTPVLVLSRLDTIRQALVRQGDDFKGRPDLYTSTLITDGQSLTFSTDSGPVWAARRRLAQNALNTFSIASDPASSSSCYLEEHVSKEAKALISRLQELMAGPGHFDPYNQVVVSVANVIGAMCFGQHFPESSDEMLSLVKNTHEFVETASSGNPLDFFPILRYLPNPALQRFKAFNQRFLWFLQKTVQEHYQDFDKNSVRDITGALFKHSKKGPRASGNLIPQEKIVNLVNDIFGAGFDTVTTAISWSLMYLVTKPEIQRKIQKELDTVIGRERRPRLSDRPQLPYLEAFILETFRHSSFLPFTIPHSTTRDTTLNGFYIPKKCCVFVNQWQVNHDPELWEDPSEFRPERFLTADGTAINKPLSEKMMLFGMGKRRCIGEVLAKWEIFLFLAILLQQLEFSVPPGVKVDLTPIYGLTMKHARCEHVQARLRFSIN
# Experiment: Cytochrome panel assay with activity outcomes
# Conditions: recombinant CYP, pro-luciferin dealkylation, luminescence, p450-cyp1a2; series mostly up to 57.1 µM; activity, negative = inhibition: at the top concentration
# % is scaled to controls: 0 for no effect and ±100 for the full control effect.
SMILES,"activity, negative = inhibition",AC50
COc1ccc(C2C(C#N)=C(N)OC3=C2C(=O)CC(C)(C)C3)c([N+](=O)[O-])c1OC (stereo not drawn),-9.67% (inactive),–
C[n+]1cc(-c2ccccc2)n2c1CCCCC2,9.49% (inactive),–
O=C(c1ccco1)N1CCC2(CC1)CCN(c1ccc(-c3ccccc3)cc1)CC2,-28.9% (inactive),–
CCCCCCCCCCCCCCSCC(=O)O,-17.9% (inactive),–
Cc1nc2cncnc2n(C2CC2)c1=O,–,15.8 µM (active)
CC1(C)CC(O)CC(C)(C)N1CC(O)COCCOc1ccc(Br)cc1 (stereo not drawn),3.05% (inactive),–
COCC(=O)N1CCC[C@@]2(CCN(Cc3ccc(C#N)cc3)C2)C1,0.305% (inactive),–
Cc1sc2c(c1C)c(=O)n(-c1ccccc1)c1nnc(C)n21,-26.4% (inactive),–
CCN1C(=O)[C@H]2[C@H]3[C@H](O)[C@H](O)C/C(=N/OC[C@@H](C)[C@H](OCc4ccccc4)C(C)C)[C@@H]3CC[C@@H]2C1=O,-11.8% [at 11.4 µM] (inactive),–
CS(=O)(=O)c1ccccc1COC(=O)Nc1ccc(Cl)cc1,–,17.8 µM (active)
NC(=O)CNCCC(c1ccccc1)c1ccccc1,-4.69% (inactive),–
O=C(NNC(=O)c1cc2cc3ccccc3nc2s1)c1cccc(Cl)c1,-25.7% (inactive),–
COc1cccc(Cn2c(=O)c(-c3ccc(Cl)cc3)nc3cnc(OC)nc32)c1,–,3.98 µM (active)
Cc1cnc(CNc2ncncc2-c2cccc(C#N)c2)cn1,–,12.6 µM (active)
N=c1sc2ccccc2n1CCS (tested in a mixture with another compound),–,1 µM (active)
O=C(c1cnccn1)N1CCC2(CC1)CN(c1ccccc1)C2,-2.2% (inactive),–
CCCCCCC1CC(C)(/C(C)=N/NC(N)=O)OC1=O (stereo not drawn),-17.7% (inactive),–
CC(C)(C)CNC(CO)C12CC3CC(CC(C3)C1)C2 (stereo not drawn),-2.52% (inactive),–
COc1cccc2c(=O)c(C(=O)NCc3cccs3)c[nH]c12,–,0.631 µM (active)
COc1ccc(-c2csc(NC(=O)CCn3cnc4ccccc4c3=O)n2)cc1OC,1.57% (inactive),–
Cc1cccc(Nc2ccncc2S(=O)(=O)NC(=O)NC(C)C)c1,-15.6% [at 25.6 µM] (inactive),–
O=C(c1ccco1)N1CCC2(CCCN(c3ccccc3)C2)CC1,6.83% (inactive),–
Cc1ccccc1S(=O)(=O)c1c(C)cc(-c2ccccc2)[nH]c1=O,-7.42% (inactive),–
CN(Cc1ccccc1)c1nc(-c2ccc([N+](=O)[O-])cc2)nc2ccccc12,–,1.58 µM (active)
CN1CCN(c2ncnc3ccc(-c4ccccc4Cl)cc23)CC1,–,1.58 µM (active)
CN(C)Cc1ccccc1-c1ccc2ncnc(N3CCOCC3)c2c1,–,15.8 µM (active)
COc1ccc2[nH]c3cc4c(=O)c5cc(OC)ccc5[nH]c4cc3c(=O)c2c1,-6.02% [at 2.29 µM] (inactive),–
O=C(NNC(=S)Nc1ccccc1)C1CC1,-21.2% (inactive),–
